# Source: the supplement of paper PMC3334620
# The full ranking holds about 33,000 sequences; the median of “E-score (-0.5 to 0.5)” is about -0.04, and the highest 2% start at about 0.36. The entries come from a sample that favours the highest values as a whole.
# Molecular target: T1, Hmlalpha2 (UniProt P0CY09)
# T1 sequence: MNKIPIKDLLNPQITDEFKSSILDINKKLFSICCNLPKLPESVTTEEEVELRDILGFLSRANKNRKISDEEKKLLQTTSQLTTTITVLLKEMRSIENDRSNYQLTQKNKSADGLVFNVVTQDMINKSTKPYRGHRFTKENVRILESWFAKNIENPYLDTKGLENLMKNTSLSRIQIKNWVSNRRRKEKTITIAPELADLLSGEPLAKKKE
# Experiment: PBM E-score (8-mer binding enrichment) (E-score (-0.5 to 0.5)); higher = stronger / more preferred TF binding
# Details: protein concentration: 200 nM; construct: GST-full length
# Method: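 Universal 'all 10-mer' protein binding microarrays (Agilent AMADID 015681) probed with GST-tagged S. cerevisiae TFs (full-length or DBD) made by in vitro transcription/translation (PURExpress), about 100-200 nM. Bound TF was detected with fluorescent anti-GST. Each ungapped 8-mer (which stands for itself and its reverse complement) is scored by the PBM enrichment score (E-score), a modified Wilcoxon-Mann-Whitney statistic from -0.5 to +0.5, computed with the Universal PBM Analysis Suite. Scale: above 0.35 generally sequence-specific binding.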
row,Sequence,PBM E-score
1,ACATGCGG,0.289
2,CCCCTGTC,-0.152
3,ACATTACG,0.336
4,AGGTAAAA,0.16
5,ACACTACA,0.397
6,CCTCCCGC,-0.0916
7,ACTGTCGC,-0.165
8,CTGTATAA,0.209
9,GCGATGAA,0.0458
10,AACATGTT,0.46
11,TCAGTACA,0.227
12,CGCCAGAG,-0.305
13,ATTGTAAC,0.221
14,AGAGTGCC,-0.257
15,CTGGGATC,-0.141
16,ATGTAATA,0.48
17,CAGGCCCA,-0.135
18,AGTACAGG,0.134
19,TCTCTGAA,-0.162
20,CCACGGTC,-0.326
21,AGCTAACG,0.117
22,AATATTAC,0.381
23,GTTTTTAA,0.279
24,GCTCAACC,-0.147
25,ATACGTAC,0.242

row,Sequence,PBM E-score
1,GATCTTTA,0.131
2,AGGGGTTG,-0.253
3,CGGTCCCC,-0.347
4,AGTTAACA,0.392
5,CTTTCTTC,-0.09
6,CGAATACA,0.39
7,AAGCGTGA,-0.0159
8,CTGTTATA,0.29
9,AATCAACG,0.202
10,ACGCGTAT,0.357
11,GGTTCTCA,-0.0328
12,CAAACACG,0.314
13,CGACATGA,0.319
14,ATTAACAC,0.455
15,CTACACGA,0.451
16,CATTACGC,0.321
17,AACCTCAA,0.0617
18,CTACACCA,0.165
19,CTCCCATC,-0.242
20,AGAGGCCT,-0.263
21,CGAGTGGA,-0.137
22,CACATGAG,0.0365
23,ACTGCCTC,-0.0994
24,CCTGTACA,0.304
25,GTGCGTAA,0.406

row,Sequence,PBM E-score
1,ATGTAGTC,0.37
2,AACGTAAC,0.207
3,TCCAACAA,0.264
4,CGTAAGTC,0.0646
5,ACGGGGGG,-0.22
6,CGCGTGCA,-0.0161
7,ACGCTCCT,0.0508
8,AATGTAGT,0.249
9,CAAACACA,0.334
10,CATACCAA,0.141
11,CTGGGAGA,-0.262
12,CCATGTCA,0.333
13,CTTGTTCC,-0.0361
14,GCGATTAC,0.275
15,ACCATTGA,0.0496
16,CCTCAGCG,-0.255
17,ACACACAC,0.326
18,GCTGAATA,0.0885
19,CCATTCGA,-0.0609
20,ACGTAAAC,0.295
21,CCCCCGCG,-0.241
22,CATTACTA,0.225
23,CTGCGTTA,0.226
24,CATACACC,-0.076
25,AAGCTACA,0.158

row,Sequence,PBM E-score
1,CGTAATCC,0.309
2,CTGAAAAC,0.1
3,CGCGTAAA,0.454
4,CGGTGGAG,-0.362
5,GTCAAGAC,-0.135
6,CTGTTAAC,0.304
7,TAGGTTGA,0.0343
8,AACATGAC,0.425
9,CGGTGGAC,-0.136
10,ACATTGCG,0.249
11,AATGTGTC,0.0899
12,AGATATAA,0.127
13,CATGTACC,0.287
14,CCAACATA,0.314
15,ACATGAAG,0.338
16,AGCGGTTC,-0.0786
17,ACGTGTTG,0.415
18,TAACATAA,0.422
19,ATAGTTCG,0.0279
20,AACATGAA,0.397
21,CACATGTC,0.22
22,ACGTGTTA,0.45
23,ACAACATC,0.263
24,ATACGCAA,0.347
25,AACAACAG,0.108

row,Sequence,PBM E-score
1,GGGCACTA,-0.105
2,ATTAACAG,0.261
3,ATGTGTTG,0.39
4,GTTCTACA,0.29
5,GCCACCGC,-0.33
6,ATACACTA,0.149
7,CCTTAAAC,-0.15
8,ACACATCA,0.183
9,ACATGAAC,0.366
10,AACACCGA,0.193
11,AGTAAACA,0.337
12,GCTATTCA,0.0214
13,GCGTAAAA,0.4
14,ATGCGTAG,0.214
15,AGGAAAAA,0.00347
16,GTCGCGTA,0.414
17,CTAATACA,0.342
18,ACCACGAG,-0.135
19,CTGTAACA,0.223
20,AAAACATT,0.242
21,ATAGCAGA,0.00582
22,TGTGGGAA,0.00853
23,CCACGATA,-0.11
24,AAATACTT,0.208
25,CCAAGTGC,-0.171

row,Sequence,PBM E-score
1,ACCAGAAT,0.0511
2,ACTGTTAG,-0.13
3,ATACGTAG,0.257
4,AAACGATG,0.0541
5,AACACGGC,0.359
6,AGAATCTG,-0.187
7,AGACTCAT,-0.0539
8,TACACGGA,0.447
9,GCATGTCA,0.36
10,ACTCATAC,-0.00755
11,AGTGTTTA,0.299
12,GCGTCTCC,-0.033
13,GTTAACTA,0.362
14,GATTACAA,0.438
15,CAGCATCC,-0.176
16,AGAAAGCG,-0.00586
17,ACACATGG,0.21
18,AGAGGTCC,-0.273
19,GATTACTA,0.213
20,TAAGCGCA,0.0443
21,GTCTACAC,0.364
22,GATCTACA,0.345
23,GTATACAA,0.291
24,GCGCGAAA,0.189
25,ACACGTAC,0.347

row,Sequence,PBM E-score
1,ACGCTTGC,-0.0163
2,CCATATTA,0.063
3,CTTGTAAA,0.452
4,AGGTAATG,0.226
5,CGATTAAC,0.149
6,CTATGTAA,0.485
7,AGGGTACG,0.0138
8,TTACAAAA,0.266
9,GCGCGGTA,0.0518
10,AACATAAT,0.287
11,AAACATAT,0.311
12,ACGTAATG,0.408
13,CACATAGA,0.0951
14,TATGTAGA,0.424
15,TAAACTTA,0.228
16,ACTACACA,0.406
17,ATTTTACC,0.188
18,ATTATACA,0.34
19,ATGCCTAC,-0.224
20,ACATATGC,0.123
21,CCATGGTA,0.00138
22,AAGTAAAG,0.0486
